Bioassay records: PubChem, National Center for Advancing Translational Sciences (NCATS)
aSyn rescue = alpha-synuclein toxicity inhibition in yeast; Potency, µM (highest dose often 46.1 µM), usual class: activators; Yeast expressing alpha-synuclein, growth rescue, BacTiter-Glo, 24 h; AID 652106; 370,000 tested, 0.14% active; note: nearly all actives have a fitted effect of over 65% in size
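Screening used galactose-induced yeast with toxic alpha-synuclein levels, exposed to compound for 24 hr at 30 deg C. Cell growth, read with BacTiter-Glo luminescence, gave the measured signal.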
FUS suppressor = FUS proteinopathy suppression in yeast; S. cerevisiae FUS-expressing, growth rescue, OD600, 24 h; Potency, µM (highest dose often 76.6 µM), actives largely listed as activators; 390,000 tested, 0.24% active; AID 1347120; note: nearly all actives have a fitted effect of over 55% in size
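Quantitative HTS measuring growth restoration of FUS-toxic yeast. Galactose-induced cells (OD 0.005) were exposed 24hr at 30C to compounds at several concentrations, then absorbance at 600 nm was recorded.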
TDP-43 yeast inh = rescues yeast growth from TDP-43 toxicity; 410,000 tested, 1.8% active; Potency, µM (highest dose often 46.1 µM), hits mostly activators; TDP-43 expressing yeast growth rescue, BacTiter-Glo, 24 h; AID 652104; note: nearly all actives have a fitted effect of over 50% in size
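Cell-based yeast growth screen: TDP-43 expression induced in galactose, inoculum OD600=0.02 after raffinose pregrowth to mid-log. Read-out BacTiter-Glo luminescence at 24 hr, 30 deg C; inhibition of toxicity seen as signal increase.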
Abeta rescue = compounds reversing amyloid beta toxicity in yeast; Potency, µM (doses to about 46.1 µM), actives largely listed as activators; 410,000 tested, 0.063% active; yeast expressing A-beta42, growth rescue, OD600, 48 h; response scale: 0% DMSO, 100% iron-clioquinol control; AID 1347071; note: nearly all actives have a fitted effect of over 55% in size
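Yeast growth medium received pinned compounds, then yeast cells expressing toxic A-beta were added; plates incubated at 30 C for 48 hr. Growth read as absorbance at 600 nm, normalized to DMSO and equimolar FeCl3 plus clioquinol controls.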
Akt phos inh = blocks phosphorylation of Akt; AID 651550; Neuro2A IGF-stimulated pAkt S473 HTRF, 20 min; active compounds read low; activity change, % for hits at 50 µM; 360,000 tested, 0.32% active; in the data active = activity change below about -80%; inconclusive = mostly about -51% to -80%
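Single-point screen (50 µM final compound) in Neuro2A cells stimulated 20 min with 6 nM IGF at 37 deg C. After lysis, Ser473-phosphorylated Akt read by HTRF (ex 330 nm, em 615/665 nm) as the 665/615 ratio.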
Hits are given with their value; . = inactive; ? = inconclusive; / = not tested or not shown; [ ] = remark or other dose. An excerpt weighted towards active compounds, which were near 2.3% of everything screened. Unless noted, calls come from the whole dose curve; as a rule, active = well fitted curve in the direction sought with a large enough effect; inconclusive = small, poorly fitted or top-dose-only effect, or another doubt; inactive = no such curve, though single readings can be large; an effect the other way counts as inactive or inconclusive.

SMILES	aSyn rescue	FUS suppressor	TDP-43 yeast inh	Abeta rescue	Akt phos inh
O=C(CSc1ccc(-c2cccs2)nn1)N1CCCCC1	.	/	22µM	.	.
COc1ccc(C(=O)O/N=C(\N)c2ccccc2)cc1OC	.	.	?	.	.
CCOc1ccccc1-c1nc(-c2ccc(C)nc2OC)no1	.	?	20µM	.	.
Cc1ccc(C2=NC3(CCCC3)NC2=S)cc1	.	.	?	?	.
Cc1cccc(-c2nc(CCNC(=O)c3ccccc3Br)cs2)c1	/	.	13µM	.	/
Cc1ccc2nc(NC(=O)c3ccc(S(=O)(=O)N4CCC(C)CC4)cc3)sc2c1	.	.	.	.	/
Cc1ccc(-c2nnc(SCC(=O)Nc3sc(C)c(C)c3C#N)n2C)cc1	.	.	.	.	.
COc1ccc(NC(=O)c2ccc3c(=O)n4nc(Nc5cccc(Cl)c5C)sc4nc3c2)cc1	/	.	.	.	/
CCn1c2ccccc2c2cc(Nc3cc(C)nc4ncnn34)ccc21	.	.	15.8µM	.	.
O=C(Nc1ccc(N2CCN(C(=O)c3cccs3)CC2)cc1)c1ccc(Br)o1	.	.	25.1µM	.	.
CC(C)c1ccccc1OCCNC(=O)c1cncc(Br)c1	.	.	20µM	.	.
COc1ccc(C(=O)NC(=S)NNC(=O)c2ccc(C)cc2)cc1	.	.	.	?	.
CCOc1ccc(CCNC(=O)c2ccc3c(c2)N(Cc2ccccc2)C(=O)c2ccccc2S3=O)cc1OCC (centres undefined)	/	25µM	.	.	/
O=[N+]([O-])c1cccnc1N1CCC(c2cc(-c3ccc(Cl)cc3Cl)n[nH]2)CC1	?	25.1µM	?	?	.
CC(C)CCn1c(/C=C/c2ccccc2)nc2ccccc21	/	.	14µM	.	/
COc1ccc(-c2nn(C)c3sc(C(=O)N4CCOCC4)cc23)cc1OC	.	.	.	.	.
O=C1CSC(=S)N1c1ccc(F)c(Cl)c1	.	.	25.1µM	?	.
CCN(C(=O)COC(=O)c1ccc(O)cc1)c1cccc2ccccc12	.	.	?	7.94µM	.
NC(=S)N/N=C/C=C/c1ccccc1	.	.	10µM	.	.
CCCN1CNc2c(c(=O)[nH]c(=S)n2CCc2c(OC)cccc2OC)C1	.	/	/	/	/
COc1ccc(C2=C(C(C)=O)Sc3nnc(-c4ccc(Cl)cc4)n3N2C(C)=O)cc1OC	/	.	.	.	/
CCn1nnc2cc(C(=O)Nc3cccc(C)c3C)ccc21	/	.	.	.	/
CCn1c(SCC(=O)Nc2nc(-c3ccc(C)cc3)cs2)nnc1-c1ccccc1O	.	.	20µM	.	.
CCOc1cc(C2C(C(=O)OC)=C(C)N=C3SC(C)C(=O)N32)ccc1OC(C)=O (centres undefined)	.	.	.	.	.
CC(C)(C)c1ccc(C(=O)NCC(=O)OCc2cc(=O)n3nc(C4CC4)sc3n2)cc1	/	.	.	.	/
SMILES	aSyn rescue	FUS suppressor	TDP-43 yeast inh	Abeta rescue	Akt phos inh
CN(N=Cc1ccccc1O)c1ccc2ccccc2n1	.	.	.	.	.
O=S(=O)(c1ccccc1)c1cnn2c(C(F)(F)F)cc(-c3ccccc3)nc12	.	.	.	.	-90%
CC(C)(C)C(=O)NC1CC(=O)N(c2ccc3c(c2)OCCO3)C1 (centres undefined)	/	.	.	.	/
O=C(NC(=S)Nc1ccccc1N1CCCC1)c1cccs1	.	.	?	11.2µM	.
COc1ccc(C)cc1NC(=O)c1ccc2c(c1)OCO2	.	.	12.6µM	.	.
COc1cccc2[nH]c3c(N4CCCCC4)ncnc3c12	.	.	.	.	.
Oc1cccc(-n2nnnc2SCc2ccccc2F)c1	.	.	22.4µM	.	.
CC(C)Oc1ccc(CNC(=O)C(C)n2ccc3cc(S(=O)(=O)N4CCCCCC4)ccc32)cc1 (centres undefined)	/	.	.	.	/
Clc1ccc(/C=N\Nc2ccccc2)cc1	.	.	.	.	.
Cc1c(-c2ccccc2)n(-c2ccccc2O)c2nc3c(c(=O)n(C)c(=O)n3C)n12	.	.	.	.	/
O=C(CCCCCBr)N1CCC(CC2CC(c3ccc(Cl)cc3)=NO2)(C(=O)NCC2CCCCC2)CC1 (centres undefined)	.	.	.	.	.
CC(=O)Nc1cc(O)c2nonc2c1O	.	/	/	/	/
COc1ccccc1CNc1nc(Oc2cccc(F)c2)c2sccc2n1	.	?	35.5µM	.	.
OCCCn1c(C2CCCN2c2nc(-c3ccc(F)cc3)cs2)nc2cc(Cl)c(Cl)cc21 (centres undefined)	.	35µM	.	.	.
CCc1ccc(C(=O)c2cn(CC(=O)Nc3ccc(F)cc3)c3ccc(OC)cc3c2=O)cc1	/	.	.	.	/
Cc1cc(Oc2ccc(-c3ccccc3)cc2)n2ncnc2n1	.	.	18µM	.	.
COc1ccc(CCNC(=O)CCc2c(C)nc3cc(-c4ccccc4OC)nn3c2C)c(OC)c1	/	?	18µM	.	/
CC(C)C[C@@H]1Cc2[nH][nH]c(=O)c2[C@H](c2ccc(Cl)cc2)O1	.	.	?	.	.
COc1cccc(Cn2c(=O)n(-c3cccc(Cl)c3)c(=O)c3c4c(sc32)CN(C(C)=O)CC4)c1	/	?	.	.	/
O=S(=O)(c1ccccc1F)N1CCN(c2nc(-c3cccnc3)nc3ccccc23)CC1	.	.	.	.	.
COc1ccc(C(CNC(=O)c2cccc([N+](=O)[O-])c2)N2CCOCC2)cc1 (centres undefined)	/	.	.	.	/
CCOC(=O)N1CCN(C(=O)c2ccc3c(c2)N(Cc2ccccc2F)C(=O)c2ccccc2S3(=O)=O)CC1	/	.	.	.	/
Cc1ccc(Cn2c(C)c(CNCc3ccccc3F)c(C(=O)O)c2C)cc1	/	.	.	.	/
C=C(C)c1cccc(C(C)(C)NC(=O)Nc2ccc(C)cn2)c1	.	/	12.6µM	.	.
O=c1[nH][nH]c2c1[C@H](c1ccc(Cl)cc1)O[C@H](C1CCCC1)C2	.	.	18µM	.	.
SMILES	aSyn rescue	FUS suppressor	TDP-43 yeast inh	Abeta rescue	Akt phos inh
O=C(CSc1nc2ccccc2c(=O)[nH]1)N1CCCCC1	.	.	.	.	.
CCNc1nc(N)c(C(=O)c2ccc(Cl)s2)s1	.	.	13µM	.	.
COc1ccc(-c2cn3cccnc3n2)cc1NC(=O)Nc1cc(C)ccc1C	/	.	.	.	/
Cc1ccc(S(=O)(=O)Nc2ccc3c(c2)C(=O)N([C@H](C)CO)C[C@H](C)[C@H](CN(C)C(=O)Nc2cccc4ccccc24)OCCCC[C@@H](C)O3)cc1	.	13µM	?	.	.
COc1ccc(NC(=O)/C(Cl)=C(/Cl)S(=O)Cc2ccccc2)cn1 (centres undefined)	.	/	3.55µM	.	.
CCc1cc(C(=O)c2ccccc2)c(N)s1	.	.	11.2µM	.	.
CCOc1ccc(OCC(=O)N2CCOCC2)cc1	.	.	.	.	-98.5%
CC(=O)c1ccc(N2CCN(c3ncnc4c3c(-c3ccccc3)cn4-c3ccc(C)c(Cl)c3)CC2)cc1	/	.	.	.	/
N/C(=N\OC(=O)c1cccc(Cl)c1)c1ccccn1	.	.	?	.	.
COC(=O)[C@]12C[C@H](CC(=O)NCc3ccccc3)C(=O)N(Cc3ccc(Cl)cc3Cl)C1=C[C@H](C(C)(C)C)O[C@@H]2C	/	.	/	/	/
O=C(COc1ccccc1)Nc1nnc(-c2ccc(Cl)s2)o1	18µM	.	8.9µM	?	.
O=C(Cc1ccc(Cl)cc1)NCC(c1cccs1)S(=O)(=O)c1ccc(F)cc1 (centres undefined)	/	?	35.5µM	.	/
CCOc1cc(C(=O)Nc2ccc3nc(Nc4cccc(Cl)c4)cc(C)c3c2)cc(OCC)c1OCC	/	?	?	.	/
NC(Cc1ccc(Cl)cc1)c1csc(NC(=O)NCCc2ccccc2)n1 (centres undefined)	.	.	.	.	.
